In assay [1] the target is Nuclear receptor coactivator 3 (Homo sapiens) (UniProt Q9Y6Q9). Put plainly: NCOA3 GAL4-fusion reporter inhibition – cell-based, luminescence, quadruplicate, confirmation (AID 588792;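 active = mean inhibition over 43.08%, the solvent-only control mean plus 3 SD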;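 note: 0% = DMSO treated cells and 100% = gossypol at 36 µM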). The conditions noted are these: HEK293 GAL4-SRC3 luciferase reporter, at 3.6 µM, stronger effect = higher value. Background: A reporter such as luciferase makes a cellular process visible.
The test system of assay [2] is transactivating tegument protein VP16 (Human herpesvirus 1), Gal4-VP16 luciferase reporter. Nature of the assay: repression of VP16-driven luciferase reporter – cell-based, luminescence, high throughput, counter-screen for SRC3 inhibitor project (AID 588794). The conditions noted are these: mammalian cells, at 3.6 µM, stronger effect = higher value.
The test system of assay [3] is transactivating tegument protein VP16 (Human herpesvirus 1). Nature of the assay: compounds suppressing VP16-driven luciferase signal – cell-based, luminescence, single concentration, counter-screen for SRC2 inhibitor project (AID 652007; in the data active = inhibition above about 36%). Particulars: cell-based VP16 transactivation luciferase reporter, at 8.9 µM, stronger effect = higher value. (In general: Counterscreens check selectivity or assay interference.)

Assay [4] concerns the target Nuclear receptor coactivator 2 (Homo sapiens) (UniProt Q15596). Nature of the assay: inhibition of GAL4-SRC2 driven luciferase expression – cell-based, luminescence, HEK293, triplicate, confirmation (AID 652008;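 active = mean inhibition above 46.5%, the solvent-only control mean plus 3 SD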;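 note: 0% = DMSO-treated cells and 100% = Gossypol at 36 µM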). Particulars: HEK293 GAL4-SRC2 luciferase reporter, at 8.9 µM, stronger effect = higher value.

The structures appear in SMILES notation. Unmarked numbers belong to inactive results. Active and inactive are the calls of the source. Cut-off read from the data, not from the text of the source, unless noted: active = inhibition above about 30%; inactive = the rest.

The inhibition is the drop in the measured response relative to a control, in per cent.

Nuclear receptor coactivator 2 (Homo sapiens), sequence (Q15596 whole entry, looked up, the tested form may be a part): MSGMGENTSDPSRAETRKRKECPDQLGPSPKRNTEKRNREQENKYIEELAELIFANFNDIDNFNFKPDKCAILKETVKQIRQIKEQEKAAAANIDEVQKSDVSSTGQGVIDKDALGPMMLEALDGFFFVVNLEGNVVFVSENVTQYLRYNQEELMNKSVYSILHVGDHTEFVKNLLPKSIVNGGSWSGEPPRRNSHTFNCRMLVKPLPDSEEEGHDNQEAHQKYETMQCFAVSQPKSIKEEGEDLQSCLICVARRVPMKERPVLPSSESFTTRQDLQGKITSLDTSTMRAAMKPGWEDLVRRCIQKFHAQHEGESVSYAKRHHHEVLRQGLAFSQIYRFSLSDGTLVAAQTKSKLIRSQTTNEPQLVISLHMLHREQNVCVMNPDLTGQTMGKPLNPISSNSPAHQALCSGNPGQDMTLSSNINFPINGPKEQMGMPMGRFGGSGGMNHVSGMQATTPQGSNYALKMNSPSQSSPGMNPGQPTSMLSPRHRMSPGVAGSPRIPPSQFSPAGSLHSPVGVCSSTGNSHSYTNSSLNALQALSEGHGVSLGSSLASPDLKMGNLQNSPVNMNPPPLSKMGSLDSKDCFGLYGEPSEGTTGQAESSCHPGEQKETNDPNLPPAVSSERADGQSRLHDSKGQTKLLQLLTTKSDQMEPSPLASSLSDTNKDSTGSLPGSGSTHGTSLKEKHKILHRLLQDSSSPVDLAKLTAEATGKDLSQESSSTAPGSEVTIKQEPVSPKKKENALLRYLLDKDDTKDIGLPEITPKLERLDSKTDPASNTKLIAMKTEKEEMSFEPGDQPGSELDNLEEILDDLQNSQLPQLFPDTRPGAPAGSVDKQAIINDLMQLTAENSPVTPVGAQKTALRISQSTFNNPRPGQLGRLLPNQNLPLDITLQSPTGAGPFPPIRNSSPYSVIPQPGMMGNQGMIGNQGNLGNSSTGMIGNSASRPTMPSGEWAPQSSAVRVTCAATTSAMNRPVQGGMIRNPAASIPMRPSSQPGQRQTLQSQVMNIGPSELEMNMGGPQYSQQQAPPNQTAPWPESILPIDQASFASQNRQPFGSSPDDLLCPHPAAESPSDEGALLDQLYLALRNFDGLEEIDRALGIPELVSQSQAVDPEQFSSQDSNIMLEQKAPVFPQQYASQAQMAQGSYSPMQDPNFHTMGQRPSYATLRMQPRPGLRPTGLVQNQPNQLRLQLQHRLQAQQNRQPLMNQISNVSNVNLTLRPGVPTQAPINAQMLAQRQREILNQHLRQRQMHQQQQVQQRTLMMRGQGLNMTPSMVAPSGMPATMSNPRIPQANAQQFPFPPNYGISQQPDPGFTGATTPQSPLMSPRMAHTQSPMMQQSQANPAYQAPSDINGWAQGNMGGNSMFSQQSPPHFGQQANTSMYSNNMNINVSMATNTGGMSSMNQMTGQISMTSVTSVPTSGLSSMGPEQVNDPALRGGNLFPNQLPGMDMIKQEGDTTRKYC
Nuclear receptor coactivator 3 (Homo sapiens), sequence (Q9Y6Q9 whole entry, looked up, the tested form may be a part): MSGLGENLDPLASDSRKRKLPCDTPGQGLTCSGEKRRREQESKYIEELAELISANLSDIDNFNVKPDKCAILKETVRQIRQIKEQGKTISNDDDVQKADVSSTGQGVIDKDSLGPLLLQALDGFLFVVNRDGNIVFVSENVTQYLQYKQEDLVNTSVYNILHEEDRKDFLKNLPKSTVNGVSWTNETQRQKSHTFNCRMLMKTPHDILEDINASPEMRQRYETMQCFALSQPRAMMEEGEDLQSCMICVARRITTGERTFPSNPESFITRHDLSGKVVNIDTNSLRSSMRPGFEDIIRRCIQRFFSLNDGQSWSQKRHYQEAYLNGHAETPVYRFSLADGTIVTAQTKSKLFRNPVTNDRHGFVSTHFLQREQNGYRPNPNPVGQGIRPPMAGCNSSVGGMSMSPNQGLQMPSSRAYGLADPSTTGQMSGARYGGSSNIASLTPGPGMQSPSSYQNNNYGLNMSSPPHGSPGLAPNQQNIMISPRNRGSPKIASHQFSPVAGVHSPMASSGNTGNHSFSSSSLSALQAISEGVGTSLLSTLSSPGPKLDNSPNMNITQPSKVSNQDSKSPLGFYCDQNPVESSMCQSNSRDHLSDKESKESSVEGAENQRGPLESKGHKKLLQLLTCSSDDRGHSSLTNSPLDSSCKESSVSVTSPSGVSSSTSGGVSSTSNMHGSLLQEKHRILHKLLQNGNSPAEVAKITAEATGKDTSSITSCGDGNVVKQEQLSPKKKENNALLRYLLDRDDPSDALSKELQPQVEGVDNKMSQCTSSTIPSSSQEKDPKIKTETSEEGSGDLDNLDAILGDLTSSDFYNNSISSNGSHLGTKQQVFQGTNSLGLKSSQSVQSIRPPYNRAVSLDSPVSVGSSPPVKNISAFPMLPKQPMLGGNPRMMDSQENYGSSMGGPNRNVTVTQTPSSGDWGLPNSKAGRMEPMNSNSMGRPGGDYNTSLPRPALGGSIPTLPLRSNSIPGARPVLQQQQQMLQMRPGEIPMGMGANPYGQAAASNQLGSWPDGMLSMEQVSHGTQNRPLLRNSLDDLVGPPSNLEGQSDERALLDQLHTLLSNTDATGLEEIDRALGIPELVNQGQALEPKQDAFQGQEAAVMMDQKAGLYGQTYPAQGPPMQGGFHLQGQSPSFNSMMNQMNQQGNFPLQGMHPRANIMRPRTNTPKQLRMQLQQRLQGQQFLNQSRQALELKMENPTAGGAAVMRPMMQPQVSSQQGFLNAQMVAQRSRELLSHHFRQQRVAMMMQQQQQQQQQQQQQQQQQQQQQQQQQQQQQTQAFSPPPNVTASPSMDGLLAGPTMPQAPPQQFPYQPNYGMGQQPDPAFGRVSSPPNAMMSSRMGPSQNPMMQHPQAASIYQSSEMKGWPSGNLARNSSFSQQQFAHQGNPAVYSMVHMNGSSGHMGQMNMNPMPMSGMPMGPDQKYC

As to `CCN(CC)S(=O)(=O)c1ccc(N/N=C/c2cc(OC)ccc2O)nc1`, the inhibition was 31.4% in assay [1], 31% (active) in assay [2], -11% in assay [3] and 19.9% in assay [4].
Regarding `CCCCN(CC)Cc1ccc(CNC(=S)Nc2ccc(C)cc2Cl)o1`, the inhibition is 14.2% in assay [1], -5.53% in assay [2], 12.7% in assay [3] and 30.4% in assay [4].
In the case of `O=C(NCCCn1ccnc1)c1ccc(N2CCCCCC2)c([N+](=O)[O-])c1`, the inhibition in assay [1] was 50.3% (active); in assay [2] it was -23.6%; in assay [3], 26.9%; in assay [4], 54.3% (active).
For `COc1ccc(COC(=O)C2=C(C)NC(=O)NC2c2ccc(OC)cc2)cc1` (stereo unspecified) the same measures were 11.2%, 20.8%, 12% and 33%.

The values above are taken from PubChem BioAssay.
